Rab9 promoter act: activators of Rab9 promoter; actives 2.8% (n = 320,000); Potency, µM (top dose mostly 9.22 µM), without a hit: at the top dose activation, negative = inhibition, hits mostly activators; AID 485297; Huh7 Rab9 promoter-luciferase reporter, luminescence, 24 h; further: % of control where 0% means no effect; nearly all actives have a fitted effect of over 60% in size
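Luciferase signal after 10 min detection reagent at ambient indicates Rab9 promoter upregulation; stably transfected Huh7 cells were treated 24 h with compound in DMSO at 37 °C, 5% CO2.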
FLuc modulator: counter-screen for miR-21 project: firefly luciferase inhibitors or activators | AID 588342 | actives 6.9% (n = 360,000) | Potency, µM (highest dose often 57.5 µM), for inactives: top-dose activity change, negative = inhibition, hits mostly inhibitors | purified FLuc, Km substrates, luminescence inhibition | P08659;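 further: plate controls were vehicle for no effect and reference inhibitor for full effect; nearly all actives have a fitted effect of over 55% in size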
Target sequence (P08659 whole entry, looked up): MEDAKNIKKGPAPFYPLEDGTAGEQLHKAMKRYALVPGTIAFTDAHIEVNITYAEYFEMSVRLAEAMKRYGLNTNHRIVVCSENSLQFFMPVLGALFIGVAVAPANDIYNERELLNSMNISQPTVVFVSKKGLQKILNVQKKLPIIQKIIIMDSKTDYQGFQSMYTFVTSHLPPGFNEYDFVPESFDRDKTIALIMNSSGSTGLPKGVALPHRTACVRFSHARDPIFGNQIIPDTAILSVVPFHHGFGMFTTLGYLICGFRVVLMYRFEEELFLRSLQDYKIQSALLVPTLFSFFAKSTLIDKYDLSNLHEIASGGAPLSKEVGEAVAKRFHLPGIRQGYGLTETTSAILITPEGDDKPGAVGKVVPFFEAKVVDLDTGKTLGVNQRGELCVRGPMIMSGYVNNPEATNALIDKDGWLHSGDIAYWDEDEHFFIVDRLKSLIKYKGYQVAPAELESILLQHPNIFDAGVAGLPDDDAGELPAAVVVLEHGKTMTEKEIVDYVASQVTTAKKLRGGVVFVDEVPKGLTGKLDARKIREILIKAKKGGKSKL
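Purified P. pyralis luciferase (10nM final) with 10uM D-luciferin and 10uM ATP (Km levels) in 50mM Tris acetate pH 7.5, 10mM Mg acetate, 0.01% Tween-20, 0.05% BSA; qHTS 6-point titration, ~60 µM downward; luminescence read.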
SMN2 splice enh: increases expression of the SMN2 splice variant. HEK293 SMN2-luciferase splicing reporter, luminescence, 30-36 h. Potency, µM (doses to about 46.1 µM), for inactives: at the top dose activity change, positive = activation, usual class: activators. actives 2.8% (n = 210,000); further: % of control where 0% means no effect; nearly all actives have a fitted effect of over 55% in size
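qHTS luciferase splicing reporter: luminescence rises when SMN2 exon 7 is included in transfected HEK293 cells. Compound exposure lasted 30-36 h at 37C, with 4.5 mM final sodium butyrate as control, followed by a ONE-Glo read.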
NPC1 promoter act: activators of NPC1 promoter. Huh7 NPC1 promoter luciferase reporter, 24 h. Potency, µM (titrated, usually from 9.22 µM), for inactives: at the top dose activation, actives largely listed as activators. actives 2.4% (n = 320,000). AID 485313; further: % of control where 0% means no effect; nearly all actives have a fitted effect of over 60% in size
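Cells: Huh7 expressing luciferase under the NPC1 promoter, 1500/well. Seeded 2 h, compound added, incubated 24 h at 37 °C. Luciferase reagent, 10 min ambient, then luminescence.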
ELG1 repair inh: inhibitors of ELG1-dependent DNA repair in HEK293T cells; HEK293T ELG1-luciferase reporter, luminescence, 16 h; DNA damage induced by 5-fluorouridine; Potency, µM (top dose mostly 46.1 µM), without a hit: at the top dose activity change, negative = inhibition, usual class: inhibitors; actives 2.3% (n = 330,000); AID 504467; further: on the % scale 0 is the no-effect control and ±100 the full control effect; nearly all actives have a fitted effect of over 55% in size
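HEK293T cells expressing luciferase-tagged ELG1 (2,000/well) received 5-Fluorouridine plus compound or DMSO for 16 hr at 37 °C. Luciferase was read by ONE-Glo luminescence after 30 min at room temperature.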
ELG1 genotoxic: induces genotoxicity in HEK293T cells with luciferase-tagged ELG1; actives 1.3% (n = 330,000); AID 504466; HEK293T ELG1-luciferase reporter, luminescence, 16 h; Potency, µM (highest dose often 46 µM), inactives show at the highest dose activity change, positive = activation, most hits filed as activators; further: % of control where 0% means no effect; nearly all actives have a fitted effect of over 60% in size
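Quantitative HTS format in 1536-well plates. HEK293T ELG1-luciferase reporter cells receive test compound and are incubated 16 hr at 37 °C, 5% CO2; ONE-Glo added, 30 min room temperature, then luminescence read.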
The depositor's hits bear a star; ? = inconclusive; / = no result given; [ ] = another dose, or the depositor's remark. Compounds with a hit are over-represented: about 9.2% of the library has one in this group of screens. The call rests on the fitted dose curve; in most records, active means well fitted curve in the direction sought with a large enough effect; inconclusive means small, poorly fitted or top-dose-only effect, or another doubt; inactive means no such curve, though single readings can be large; an effect the other way counts as inactive or inconclusive. Potency means the concentration at half of the fitted maximal effect.

SMILES	Rab9 promoter act	FLuc modulator	SMN2 splice enh	NPC1 promoter act	ELG1 repair inh	ELG1 genotoxic
Cc1nn2c(=O)cc(COC(=O)c3ccc(NC(=O)c4cccc(Br)c4)cc3)nc2s1	/	-2.8%	/	/	/	/
CCC(=O)Nc1ccc(NC(=O)Cc2ccccc2)cn1	0.3%	3.4%	3.6%	-0.8%	0.0%	2.4%
Cc1cccc(-c2nn(-c3ccccc3)cc2C(=O)N(C)CC(=O)Nc2ccc(N3CCOCC3)cc2)c1	-3.2%	-5.3%	/	0.7%	11.6µM*	-4.4%
O=C(O)CN1C(=O)/C(=C\c2cccc(OCc3ccccc3F)c2)SC1=S	-2.9%	21.3µM*	/	8.2%	-0.9%	4.6%
CCN(CC)S(=O)(=O)c1ccc(N2CCOCC2)c(NC(=O)COc2ccc(OC)cc2)c1	-5.3%	?	/	-7.6%	18.3µM*	-3.0%
Cc1ccc(CNS(=O)(=O)NCc2ccccc2)cc1	-9.3%	-0.3%	5.8%	-3.3%	10.1%	-4.6%
O=C(Oc1ccc(OC(=O)C2CCC2)cc1)C1CCC1	-5.1%	?	-5.8%	-2.8%	-16.7%	-0.4%
CC1CCN(c2ccc3c(c2)S(=O)(=O)c2cccc(C(=O)NC[C@@H]4CCCO4)c2C3=O)CC1	/	/	/	/	-21.6%	-2.5%
Cc1oc(-c2cc(F)ccc2F)nc1CN1CCN(c2ncnc3ccccc23)CC1	-0.4%	26.9µM*	/	6.3%	?	-8.5%
CCCCc1ccc(-c2ccc(C)cc2O)nc1	0.631µM*	0.426µM*	22.4µM*	0.501µM*	?	1.46µM*
O=C(NCCCN1CCCC1=O)c1ccccc1OCc1ccc(Cl)cc1Cl	/	/	/	/	?	7.5%
Cc1cc(Cl)ccc1NC(=O)c1ccc2c(c1)CCN2S(C)(=O)=O	11.7%	3.1%	/	0.6%	-10.0%	-3.9%
Cc1nnc(SCc2nc3ccccc3s2)n1-c1ccccc1	21.5%	15.1µM*	?	18.9%	?	?
CC(=O)Oc1ccc2c(=O)oc(-c3ccccc3)nc2c1	0.4%	7.57µM*	/	0.8%	-11.8%	0.8%
CCc1ccccc1Nc1ncnc2c1nc1n2CCCC1	/	2.9%	/	/	/	/
Cc1ccccc1N=Nc1ccc(O)c2ncccc12	-28.2%	-8.4%	-102.8%	-12.4%	?	11.6µM*
CCCC(=O)Nc1ccc2nn(-c3ccc(OC)cc3)nc2c1	2µM*	5.36µM*	/	?	?	?
O=P(C(=NCCO)NO)(N1CCOCC1)N1CCOCC1	11.3%	2.0%	/	0.6%	-15.2%	-1.0%
CCOC(CNC(=O)c1cccn2c(=O)c3cc(Cl)ccc3nc12)OCC	3.5%	-3.0%	-5.2%	11.1%	23.1µM*	-13.1%
CCOc1c2ccc(C(=O)N[C@H](C)C3CCCCC3)cc2nn1CCOC	2.7%	2.3%	12.2%	-3.2%	-3.1%	-1.0%
O=C(c1ccco1)N1CCN(c2nc(C(F)(F)F)nc3c2nnn3Cc2ccccc2)CC1	-5.7%	0.2%	-84.4%	-8.6%	?	-7.5%
CCOC(=O)c1ccccc1NC(=O)c1cn(-c2ccc(C)c(C)c2)c(=O)c2ccccc12	-12.0%	-1.9%	-9.4%	-2.8%	?	-6.2%
O=C(Nc1cnn(C23CC4CC(CC(C4)C2)C3)c1)c1cnn2cccnc12	0.447µM*	2.13µM*	/	0.562µM*	?	?
CC1(C)CCc2cc(-c3ccnc(=S)[nH]3)ccc2O1	0.631µM*	10.7µM*	/	0.447µM*	?	1.46µM*
O=C(/C=C1\NCC2c3ccccc3CCN2C1=O)c1ccccc1 (configuration not stated)	3.55µM*	1.2µM*	2.82µM*	3.98µM*	10.5%	-2.0%
SMILES	Rab9 promoter act	FLuc modulator	SMN2 splice enh	NPC1 promoter act	ELG1 repair inh	ELG1 genotoxic
CC(=O)NCCc1nc2cc(NC(=O)Nc3ccccc3)ccc2n1C	3.98µM*	6.75µM*	/	2.24µM*	?	?
O=C(N/N=C/c1ccc2c(c1)OCO2)c1cccs1	1.26µM*	3.38µM*	12.6µM*	1.26µM*	?	7.31µM*
CCN(CC(=O)Nc1c(F)cccc1F)C(=O)CN1C(=O)C2CCCCC2C1=O (configuration not stated)	-2.4%	4.1%	/	-0.7%	?	0.5%
COc1ccccc1N1CCN(c2ccnc3cc(Cl)ccc23)CC1	-24.6%	-2.8%	/	-31.8%	?	-18.1%
O=C(Cn1cnc2c(cnn2-c2ccccc2)c1=O)OCc1ccccc1	3.98µM*	10.7µM*	7.7%	23.1%	?	6.9%
O=C(O)c1c(-c2ccccc2)c(-c2ccccc2)nc2ccccc12	0.1%	-16.0%	-2.9%	-6.9%	5.5%	0.1%
Cc1ccc2nc(C(F)(F)F)c(C#N)c(N)c2c1	-6.2%	-0.7%	14.1µM*	8.1%	?	-36.0%
COc1cc(S(=O)(=O)Nc2ccc3c(c2)C(=O)N(C)C3=O)ccc1NC(C)=O	/	/	/	/	?	1.1%
COc1cc(/C=N/NS(=O)(=O)c2ccc3ccccc3c2)ccc1OCc1ccc(C(=O)O)cc1	2µM*	0.338µM*	/	0.631µM*	?	?
N#CCCCC#Cc1ccc2c(c1)COc1c3ccccc3nn1-2	0.1µM*	0.19µM*	/	0.708µM*	?	?
Cc1ccc(OCc2nnc(SCc3nc4ccccc4[nH]3)n2Cc2ccco2)cc1	-11.1%	?	-64.8%	-5.0%	9.2µM*	-12.4%
COc1cc(S(=O)(=O)NCc2ccc3c(c2)OCO3)ccc1F	8.3%	2.6%	/	2.4%	-3.4%	-2.0%
COc1ccc(-c2cc(C(F)(F)F)nc(-n3ccnc3C)n2)cc1	1.3%	2.5%	-20.4%	-0.1%	25.9µM*	-5.5%
NC(=O)c1c(NC(=O)c2ccccc2C(=O)O)sc2c1CCCC2	5.5%	16.9µM*	/	1.5%	-1.2%	-5.7%
Cc1ccn2c(c1)nc(=S)n2C(=O)c1ccco1	1.58µM*	1.51µM*	17.8µM*	3.98µM*	?	?
Nc1c(-c2ccccc2)c(CSc2nc3ccccc3[nH]2)nn1-c1cccc(C(=O)O)c1	1.9%	?	10.4%	-2.0%	-14.3%	-2.7%
CCOC(=O)N1CCC(NCc2c(C(=O)N(C)Cc3ccccc3)nc3ccccn23)CC1	-1.0%	-4.3%	/	-1.0%	-5.7%	0.5%
CCOC(=O)c1ccc(N)cc1	0.9%	2.8%	13.1%	1.1%	?	?
Cc1csc(=O)n1CCC(=O)OCC(=O)Nc1ccc(S(N)(=O)=O)cc1	10.3%	4.5%	/	-5.7%	?	-3.7%
CCN(CC)S(=O)(=O)c1ccc(C(=O)NCC2(N3CCOCC3)CCCCC2)cc1	-5.8%	2.7%	/	-3.2%	1.8%	-2.1%
COc1ccc(O[C@H]2C=C[C@@H](c3ccccc3)O[C@@H]2COC(=O)CC/C(C)=N/O[C@H](C)c2cn([C@@H]3COC[C@H]3O)nn2)cc1	-0.3%	0.4%	-34.4%	-7.9%	25.9µM*	-7.3%
CC1CCCN(c2ncnc3c2cnn3-c2ccc(F)cc2)C1 (configuration not stated)	/	0.169µM*	/	/	/	/
CC1(C)CC(=O)C2=C(C1)c1c(ccc3ncccc13)NC2c1cccs1 (configuration not stated)	-23.6%	-0.7%	26.3%	-19.2%	18.9%	?
CCCC(=O)Nc1sc(C(=O)Nc2cccc(N)c2)c(C)c1C(=O)OC	0.891µM*	13.5µM*	/	3.16µM*	?	?
